The list is not random: actives were taken first. Their share in the collection is about 7.5%.
NPC1 promoter act – activates the NPC1 promoter; actives 2.4% (n = 320,000); AID 485313; Huh7 NPC1 promoter luciferase reporter, 24 h; Potency, µM (top dose mostly 9.22 µM), for the others: at the top dose activation, actives largely listed as activators; note: % of control where 0% means no effect; nearly all actives have a fitted effect of over 60% in size
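Quantitative HTS used a cell-based reporter: Huh7 cells stably bearing the NPC1 promoter upstream of luciferase were treated with compounds for 24 h, and promoter activation was read as luminescence.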
ELG1 genotoxic – genotoxicity induction in ELG1-luciferase HEK293T cells | HEK293T ELG1-luciferase reporter, luminescence, 16 h | actives 1.3% (n = 330,000) | Potency, µM (doses to about 46 µM), for inactives: at the highest dose activity change, positive = activation, actives largely listed as activators | AID 504466; note: % of control where 0% means no effect; nearly all actives have a fitted effect of over 60% in size
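Genotoxic stress is detected as increased luminescence from luciferase-tagged ELG1 in HEK293T cells, measured with ONE-Glo after a 16 hr treatment at 37 °C.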
FLuc counter – firefly luciferase modulation, counter-screen for miR-21 project | P08659 | purified FLuc, Km substrates, luminescence inhibition | Potency, µM (highest dose often 57.5 µM), inactives show at the highest dose activity change, negative = inhibition, usual class: inhibitors | actives 6.9% (n = 360,000) | AID 588342;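 note: plate controls were vehicle for no effect and reference inhibitor for full effect; nearly all actives have a fitted effect of over 55% in size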
Target sequence (P08659 whole entry, looked up): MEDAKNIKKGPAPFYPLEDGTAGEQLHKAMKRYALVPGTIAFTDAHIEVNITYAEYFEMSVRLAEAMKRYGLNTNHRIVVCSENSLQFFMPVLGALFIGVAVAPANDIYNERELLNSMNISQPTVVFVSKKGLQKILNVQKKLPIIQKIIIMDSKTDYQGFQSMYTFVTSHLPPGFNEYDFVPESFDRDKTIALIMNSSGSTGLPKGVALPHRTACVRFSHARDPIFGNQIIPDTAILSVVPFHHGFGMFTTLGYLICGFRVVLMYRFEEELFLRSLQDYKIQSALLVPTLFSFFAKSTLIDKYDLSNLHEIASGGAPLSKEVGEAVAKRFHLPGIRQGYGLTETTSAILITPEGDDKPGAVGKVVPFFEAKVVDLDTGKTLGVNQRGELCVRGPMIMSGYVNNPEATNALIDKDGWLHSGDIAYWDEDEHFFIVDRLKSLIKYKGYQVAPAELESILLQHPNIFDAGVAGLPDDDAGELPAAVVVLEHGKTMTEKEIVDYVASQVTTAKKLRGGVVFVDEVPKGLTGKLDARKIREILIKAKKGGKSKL
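Biochemical qHTS of compounds, final roughly 60 µM downward over six points, against 10 nM purified firefly luciferase using Km concentrations of substrates (10 uM D-luciferin, 10 uM ATP) in Tris acetate pH 7.5 buffer; luminescence output.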
SMN2 splice enh – SMN2 splice variant enhancement; HEK293 SMN2-luciferase splicing reporter, luminescence, 30-36 h; Potency, µM (titrated, usually from 46.1 µM), for inactives: top-dose activity change, positive = activation, most hits filed as activators; actives 2.8% (n = 210,000); note: % of control where 0% means no effect; nearly all actives have a fitted effect of over 55% in size
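HEK293 cells carry an SMN2 minigene-luciferase reporter in which exon 7 inclusion puts luciferase in frame. Cells were seeded at 2000 cells/well, attached for 10-12 hours, then exposed to compounds for 30-36 hours at 37C before ONE-Glo luminescence.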
Luc counter – Kinase-Glo luciferase inhibition (counter-screen); Q27757; Kinase-Glo luciferase, ATP luminescence, 8 min; Potency, µM (series often up to 38.3 µM), inactives show at the highest dose activity change, negative = inhibition, hits mostly inhibitors; actives 0.28% (n = 200,000); note: % is set by controls: 0 for no effect and ±100 for the full control effect; nearly all actives have a fitted effect of over 60% in size
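Light output from Kinase-Glo luciferase with luciferin and 10 uM ATP in 50 mM imidazole pH 7.2, KCl, MgCl2, Tween 20, BSA; compound pin-delivered, 8-min ambient incubation, then luminescence read.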
Rab9 prom act – Rab9 promoter activation | Huh7 Rab9 promoter-luciferase reporter, luminescence, 24 h | Potency, µM (highest dose often 9.22 µM), for the others: at the highest dose activation, negative = inhibition, hits mostly activators | AID 485297 | actives 2.8% (n = 320,000); note: % of control where 0% means no effect; nearly all actives have a fitted effect of over 60% in size
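Luminescence read-out: Huh7 cells stably expressing Rab9-luciferase, treated 24 h with compound at 37 °C, then lysed with luciferase reagent for 10 min at ambient before reading.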
* marks the source's active call; other numbers are inactive results; ? = inconclusive; . = not tested or not shown; [ ] = dose if it differs, or a comment. Calls come from the whole dose curve; as a rule, active = well fitted curve in the direction sought with a large enough effect; inconclusive = small, poorly fitted or top-dose-only effect, or another doubt; inactive = no such curve, though single readings can be large; an effect the other way counts as inactive or inconclusive. Potency is the fitted concentration of half-maximal effect.

SMILES | NPC1 promoter act | ELG1 genotoxic | FLuc counter | SMN2 splice enh | Luc counter | Rab9 prom act
O=C(O)CCN1C(=O)CC(N2C(=O)/C(=C/c3ccc(Cl)cc3)SC2=S)C1=O (stereo unspecified) | -5% | -6% | 19µM* | 1% | -4% | 0%
Cc1cccc(C(=O)NNC(=O)c2ccccc2O)c1 | 3.2µM* | ? | 21µM* | . | . | ?
O=C(Nc1ccc(F)c(Cl)c1)N1CCN2CCCCC2C1 (stereo unspecified) | . | . | -2% | . | . | .
CNC(=O)COc1ccccc1C(=O)Nc1ccc2c(c1)oc1ccccc12 | -18% | 1% | 3.8µM* | -12% | 1% | -38%
Cc1ccc(C(=O)O/N=C(\N)Cc2cccc3ccccc23)cc1 | 0% | -10% | -8% | . | . | 8%
COC(=O)CSC(C(=O)Nc1ccc(C)c(C)c1)c1ccccc1 (stereo unspecified) | -5% | 6% | 17µM* | 9% | 2% | 10%
CCCc1ccc(OCc2nc(-c3ccc(NC(=O)c4ccco4)cc3)no2)cc1 | 2.5µM* | 16µM* | 13µM* | 21% | 0% | ?
O=C(CSc1nnc(NC(=O)c2cccc(F)c2)s1)NC1CCCC1 | 17% | 16% | 6µM* | . | . | 18%
Cc1nn2c(-c3ccc(Cl)cc3)ccnc2c1-c1ccccc1 | ? | 8% | 8.5µM* | -5% | -1% | 22%
Cc1cccc(Nc2nc(N)nc(CCl)n2)c1C | -54% | -7% | ? | . | . | -63%
O=C(O/N=C1\CCS(=O)(=O)c2sccc21)c1c(F)cccc1F | -9% | -2% | 4.8µM* | -6% | -3% | -16%
CCOc1ccc(NC(=O)c2c(NC(=O)c3cccs3)sc3c2CCC(C(C)(C)C)C3)cc1 (stereo unspecified) | . | . | 1% | -11% | . | .
O=C(O)c1ccccc1/C=N/NC(=O)c1cc(-c2ccco2)nc2ccccc12 | -5% | -2% | 0.95µM* | . | . | 14%
Cc1cc(C)c(NS(=O)(=O)c2ccc(-c3coc(C)n3)cc2)c(C)c1 | . | . | 1% | . | . | .
C=C(Nc1ccc(OC)cc1)C(=O)OC | . | . | . | 7% | 2% | .
CCCN1C(=O)C(=O)N(CC(=O)c2cc(C)n(C3CC3)c2C)C1=O | 2.8µM* | ? | ? | . | . | 1.4µM*
Cc1ccc(N=CC=C2OC(C)(C)C(C)(C)O2)c(C)c1 | 0% | 2% | 7.6µM* | 0% | 4% | -2%
COc1ccc(COC(=O)c2ccc(Cl)c(S(=O)(=O)N3CC(C)OC(C)C3)c2)cc1 (stereo unspecified) | -4% | ? | 1% | . | . | -8%
COc1ccc(S(=O)(=O)Nc2cccc(-c3ccc(N4CCCCCC4)nn3)c2)cc1 | . | . | 6.7µM* | . | . | .
CC(C)n1ncc2c(C(=O)NCC(=O)Nc3ccccc3Br)cc(C3CC3)nc21 | 4% | 0% | 3% | . | . | -5%
CCn1cc(S(=O)(=O)N2CCN(c3ccc(Cl)cc3)CC2)cn1 | 0% | -10% | -3% | . | . | 4%
CCCCC(=O)NC(=S)Nc1cccc(C(=O)O)c1 | 28% | 9% | 24µM* | . | -1% | 20%
Oc1[nH]c2ccccc2c1N=Nc1ccccc1 | 4% | ? | 6µM* | . | . | ?
CCCCC(=O)Nc1nnc(S(=O)(=O)N(CC)c2cc(C)cc(C)c2)s1 | . | . | -1% | . | . | .
COc1ccccc1OCC(=O)Nc1ccc(S(=O)(=O)Nc2cc(C)on2)cc1 | 0% | 2% | 1% | . | . | 0%
SMILES | NPC1 promoter act | ELG1 genotoxic | FLuc counter | SMN2 splice enh | Luc counter | Rab9 prom act
COc1ccc(C2=NN(C(C#N)c3ccc(OC)c(OC)c3)C(c3ccccc3)C2)cc1 (stereo unspecified) | 14% | 5.8µM* | 12µM* | 95% | -5% | ?
O=C(Nc1ccc2c(c1)OCO2)c1cc(-c2cccnc2)nc2ccccc12 | 12% | -5% | ? | -5% | -2% | 21%
C#CCSc1nnc(-c2sc(-c3ccccc3)nc2C)n1C | 5% | 1% | ? | -18% | 1% | 16%
O=C(O)c1cccc(NN=C2c3ccccc3-c3ccccc32)c1 | 1% | 15% | 27µM* | 0% | 3% | 2%
CCCCNC(=O)CCC(=O)Nc1ccc2nc(N3CCOCC3)cc(C)c2c1 | ? | 12% | 15µM* | 21% | 5% | ?
O=C(CSc1n[nH]c(-c2ccccc2F)n1)Nc1cc(F)ccc1F | -4% | 1% | -11% | . | . | 7%
Cc1ccccc1C(C(=O)NC1CCCCC1)N(C(=O)CNC(=O)c1ccco1)c1cccnc1 (stereo unspecified) | -1% | 1% | 8% | . | -5% | 1%
O=C(/C=C/c1ccc(Cl)cc1Cl)Nc1ccncc1 | 29% | ? | 3.4µM* | -4% | -3% | 27%
COc1cccc(C(=O)Nc2nnc(-c3ccccc3)s2)c1OC | 2.5µM* | ? | 12µM* | . | . | 1.8µM*
Cc1ccc(CNC(=O)C2CCCN(c3nc4ccccc4n4cccc34)C2)cc1 (stereo unspecified) | . | . | -4% | . | . | .
Cc1cc2ncc(Cl)nc2cc1C | 0% | 1% | ? | -16% | -4% | -1%
O=C(Nc1ccc(N2CCOCC2)c(Cl)c1)c1ccc(-n2cnnc2)cc1 | 0% | 7% | -1% | . | . | 2%
O=c1nc2c(-c3cccc(Br)c3)n[nH]n2c2ccccc12 | ? | ? | 4.8µM* | . | . | 3.5µM*
O=C(N/N=C/c1ccccc1OC(=O)c1ccc2c(c1)OCO2)c1cccc(F)c1 | 0% | ? | 2% | -98% | 0% | 0%
C=CCc1c(C)nc2c(OC)cccc2c1Cl | 1% | -1% | 13µM* | . | -5% | 1%
CC(O)CN=c1cc(-c2ccccc2)oc2ccc(Cl)cc12 (stereo unspecified) | ? | ? | 15µM* | 17% | 4% | ?
O=c1c2ccccc2oc2ccc(NCCCN3CCOCC3)cc12 | 2.8µM* | ? | 8.5µM* | . | . | 2.8µM*
Fc1ccc(Nc2nc(-c3ccncc3)cs2)cc1 | ? | -1% | ? | ? | 0% | ?
COc1cc(NC(=O)n2ncc3cc(Cl)ccc32)cc(OC)c1 | 18% | ? | 12µM* | . | . | ?
CCc1nnc(NC(=O)c2cccc(NC(=O)C(C)C)c2)s1 | ? | 29% | ? | 16µM* | 0% | ?
O=C(NCCc1ccc(Cl)cc1)C1COc2ccccc2O1 (stereo unspecified) | -4% | 2% | -2% | . | . | -1%
Cc1ccc(-c2nn(-c3ccc(F)cc3)cc2C(=O)NCCCN2CCCC2=O)cc1 | 1% | -7% | 11µM* | . | . | 3%
CCOc1ccccc1NS(=O)(=O)c1ccc2c(c1)n(C)c(=O)c(=O)n2C | 5% | 0% | -4% | -18% | 2% | -7%
CC(=O)Nc1ccc(S(=O)(=O)Nc2nc3ccccc3nc2Nc2cccc(O)c2)cc1 | -6% | 5% | ? | . | . | 0%
O=C(/C=C/c1ccc2ccccc2n1)N1CCN(c2ccccc2)CC1 | 2% | -6% | -17% | -12% | 0% | 1%
Cc1ccc(N2CC(c3nc4ccccc4n3CCC3CCCCC3)CC2=O)cc1 (stereo unspecified) | . | . | 0% | . | . | .
Cc1ccc(-n2ncc3c(NC4CCCCCC4)ncnc32)cc1Cl | . | . | 2.7µM* | . | . | .

Screening data from PubChem BioAssay.
